Measurements published in PubChem BioAssay AID1159580 (chemical genetic matrix, 2015).
In all, about 5,500 compounds went through this assay and about 2,000 (36%) were called active. Roughly 18% stayed inconclusive and do not appear here. No stated cut-off is given here; in the data, active means normalized growth mostly below about 0.91 (no sharp cut-off); inconclusive means no clear call, values can overlap the other calls; inactive means mostly above about 0.92. The list shows a part of the results.

Experiment: chemical genetic growth profiling, strain panel (AID 1159580);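 further: tested at 20 µM; growth read once vehicle control cultures reached saturation at 30 °C; 1 = growth at the plate median or of vehicle wells; lower values mean less growth of the strain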
Details: growth OD

Measured: normalized growth

CN[C@@H]1C(O)[C@@H](O[C@@H]2[C@@H](O)[C@H](O[C@H]3OC(CN)=CC[C@H]3N)[C@@H](N)C[C@H]2N)OC[C@]1(C)O (some centres undefined)
active: S. cerevisiae deletion strains, locus YOR069W, strain VPS5, active compounds read low 1.11 [resistant]
inactive: S. cerevisiae deletion strains, locus YJR075W, strain HOC1, active compounds read low 1.02 | S. cerevisiae deletion strains, locus YKL009W, strain mrt4, active compounds read low 1.01 | S. cerevisiae deletion strains, locus YKL068W, active compounds read low 0.996 | S. cerevisiae deletion strains, locus YKL085W, strain MDH1 (second series), active compounds read low 1 | S. cerevisiae deletion strains, locus YKL085W, strain MDH1, active compounds read low 1 | S. cerevisiae deletion strains, locus YKL160W, strain elf1, active compounds read low 1.02 | S. cerevisiae deletion strains, locus YKL190W, strain CNB1, active compounds read low 1.02 | S. cerevisiae deletion strains, locus YKR001C, strain vps1, active compounds read low 0.993 | S. cerevisiae deletion strains, locus YKR026C, strain gcn3, active compounds read low 1 | S. cerevisiae deletion strains, locus YKR091W, strain srl3, active compounds read low 1.01 | S. cerevisiae deletion strains, locus YLL001W, strain dnm1, active compounds read low 1.03 | S. cerevisiae deletion strains, locus YLL026W, active compounds read low 1.02 | S. cerevisiae deletion strains, locus YLL041C, strain sdh2, active compounds read low 1.02 | S. cerevisiae deletion strains, locus YLR027C, strain aat2, active compounds read low 1.02 | S. cerevisiae deletion strains, locus YLR039C, strain RIC1, active compounds read low 1.13 | S. cerevisiae deletion strains, locus YLR058C, strain SHM2, active compounds read low 1.02 | S. cerevisiae deletion strains, locus YLR102C, strain apc9, active compounds read low 0.993 | S. cerevisiae deletion strains, locus YLR113W, strain HOG1, active compounds read low 0.949 | S. cerevisiae deletion strains, locus YLR221C, strain rsa3, active compounds read low 0.984 | S. cerevisiae deletion strains, locus YLR258W, strain gsy2, active compounds read low 1.01 | S. cerevisiae deletion strains, locus YLR262C, strain YPT6 (second series), active compounds read low 1.03 | S. cerevisiae deletion strains, locus YLR262C, strain YPT6, active compounds read low 1.09 | S. cerevisiae deletion strains, locus YLR268W, strain sec22, active compounds read low 1.01 | S. cerevisiae deletion strains, locus YLR320W, strain mms22, active compounds read low 0.988 | S. cerevisiae deletion strains, locus YLR330W, strain CHS5, active compounds read low 1.01 | S. cerevisiae deletion strains, locus YLR342W, strain FKS1 (second series), active compounds read low 1.05 | S. cerevisiae deletion strains, locus YLR342W, strain FKS1, active compounds read low 1.02 | S. cerevisiae deletion strains, locus YLR357W, strain rsc2, active compounds read low 1.03 | S. cerevisiae deletion strains, locus YLR370C, strain arc18, active compounds read low 1.02 | S. cerevisiae deletion strains, locus YLR371W, strain rom2, active compounds read low 0.995 | S. cerevisiae deletion strains, locus YLR384C, strain iki3, active compounds read low 1.01 | S. cerevisiae deletion strains, locus YLR418C, strain cdc73, active compounds read low 1.02 | S. cerevisiae deletion strains, locus YML016C, strain PPZ1, active compounds read low 1.02 | S. cerevisiae deletion strains, locus YML120C, strain ndi1, active compounds read low 1.02 | S. cerevisiae deletion strains, locus YML124C, strain tub3, active compounds read low 0.991 | S. cerevisiae deletion strains, locus YMR058W, strain fet3, active compounds read low 1.03 | S. cerevisiae deletion strains, locus YMR078C, strain ctf18, active compounds read low 0.996 | S. cerevisiae deletion strains, locus YMR125W, strain sto1, active compounds read low 1 | S. cerevisiae deletion strains, locus YMR129W, active compounds read low 1.01 | S. cerevisiae deletion strains, locus YMR205C, strain PFK2, active compounds read low 1.02 | S. cerevisiae deletion strains, locus YMR223W, strain ubp8, active compounds read low 1 | S. cerevisiae deletion strains, locus YMR231W, strain pep5, active compounds read low 1 | S. cerevisiae deletion strains, locus YMR263W, strain SAP30, active compounds read low 1.05 | S. cerevisiae deletion strains, locus YMR307W, strain GAS1, active compounds read low 1.01 | S. cerevisiae deletion strains, locus YNL067W, strain RPL9B, active compounds read low 1.04 | S. cerevisiae deletion strains, locus YNL071W, strain lat1, active compounds read low 1.02 | S. cerevisiae deletion strains, locus YNL128W, strain TEP1, active compounds read low 1.04 | S. cerevisiae deletion strains, locus YNL153C, strain GIM3, active compounds read low 1.03 | S. cerevisiae deletion strains, locus YNL183C, strain NPR1, active compounds read low 0.93 | S. cerevisiae deletion strains, locus YNL209W, strain ssb2, active compounds read low 1.01 | S. cerevisiae deletion strains, locus YNL233W, strain BNI4, active compounds read low 1.02 | S. cerevisiae deletion strains, locus YNL248C, strain rpa49, active compounds read low 0.992 | S. cerevisiae deletion strains, locus YNL250W, strain rad50, active compounds read low 1 | S. cerevisiae deletion strains, locus YNL271C, strain bni1, active compounds read low 1 | S. cerevisiae deletion strains, locus YNL298W, strain CLA4, active compounds read low 1 | S. cerevisiae deletion strains, locus YNL307C, strain MCK1, active compounds read low 0.999 | S. cerevisiae deletion strains, locus YNL322C, strain KRE1 (second series), active compounds read low 0.996 | S. cerevisiae deletion strains, locus YNL322C, strain KRE1, active compounds read low 1.02 | S. cerevisiae deletion strains, locus YNR049C, strain mso1, active compounds read low 1.04 | S. cerevisiae deletion strains, locus YNR052C, strain pop2, active compounds read low 0.987 | S. cerevisiae deletion strains, locus YOL006C, strain TOP1, active compounds read low 1.19 | S. cerevisiae deletion strains, locus YOL012C, strain htz1 2.02 | S. cerevisiae deletion strains, locus YOL147C, strain pex11, active compounds read low 0.986 | S. cerevisiae deletion strains, locus YOR001W, strain rrp6, active compounds read low 1.03 | S. cerevisiae deletion strains, locus YOR061W, strain CKA2, active compounds read low 1.02 | S. cerevisiae deletion strains, locus YOR070C, strain gyp1, active compounds read low 1 | S. cerevisiae deletion strains, locus YOR080W, strain dia2, active compounds read low 1 | S. cerevisiae deletion strains, locus YOR083W, strain WHI5, active compounds read low 0.992 | S. cerevisiae deletion strains, locus YOR106W, strain vam3, active compounds read low 1.03 | S. cerevisiae deletion strains, locus YOR136W, strain idh2, active compounds read low 0.991 | S. cerevisiae deletion strains, locus YOR144C, strain elg1, active compounds read low 0.991 | S. cerevisiae deletion strains, locus YOR184W, strain ser1, active compounds read low 1.01 | S. cerevisiae deletion strains, locus YOR231W, strain MKK1, active compounds read low 0.952 | S. cerevisiae deletion strains, locus YOR265W, strain rbl2, active compounds read low 1 | S. cerevisiae deletion strains, locus YOR270C, strain vph1, active compounds read low 1.05 | S. cerevisiae deletion strains, locus YOR290C, strain snf2, active compounds read low 0.979 | S. cerevisiae deletion strains, locus YPL051W, strain arl3, active compounds read low 1.01 | S. cerevisiae deletion strains, locus YPL055C, strain LGE1, active compounds read low 1.09 | S. cerevisiae deletion strains, locus YPL078C, strain atp4, active compounds read low 1.03 | S. cerevisiae deletion strains, locus YPL106C, strain sse1, active compounds read low 1.02 | S. cerevisiae deletion strains, locus YPL240C, strain hsp82, active compounds read low 1.01 | S. cerevisiae deletion strains, locus YPL256C, strain CLN2, active compounds read low 0.96 | S. cerevisiae deletion strains, locus YPR119W, strain clb2, active compounds read low 0.984 | S. cerevisiae deletion strains, locus YPR141C, strain kar3, active compounds read low 1 | S. cerevisiae deletion strains, locus YPR163C, strain tif3, active compounds read low 0.966 | S. cerevisiae deletion strains, locus YPR167C, strain met16, active compounds read low 0.999 | S. cerevisiae deletion strains, strain wtn01, active compounds read low 1.01 | S. cerevisiae strains, strain wild type, active compounds read low 1.01
